A number with no mark means an inactive call. No rule for the calls is given here.

For the assay, the target named is Pantothenate synthetase (Mycobacterium tuberculosis (strain ATCC 25618 / H37Rv)) (UniProt P9WIL5). Nature of the assay: Coupled enzyme confirmation of inhibitors against recombinant Mtb PanC (AID 375).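 Also: 0% = full reaction with vehicle and 100% = no enzyme background.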 The settings on record: coupled enzyme assay; at 10 µM, active compounds read high.
Pantothenate synthetase (Mycobacterium tuberculosis (strain ATCC 25618 / H37Rv)), sequence (P9WIL5 whole entry, looked up): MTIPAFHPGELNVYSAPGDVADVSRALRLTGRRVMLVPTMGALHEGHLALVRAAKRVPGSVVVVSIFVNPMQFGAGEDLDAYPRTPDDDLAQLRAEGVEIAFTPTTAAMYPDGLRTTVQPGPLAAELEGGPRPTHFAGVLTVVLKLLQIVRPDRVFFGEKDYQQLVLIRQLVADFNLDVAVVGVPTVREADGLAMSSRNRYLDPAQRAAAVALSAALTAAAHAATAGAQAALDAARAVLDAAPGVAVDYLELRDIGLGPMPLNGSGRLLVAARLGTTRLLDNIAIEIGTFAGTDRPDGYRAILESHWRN
The term inhibition denotes the drop in the measured response relative to a control, in per cent. `COc1ccc(OC)c(NC(=O)CSc2nnc(Cc3cccn3C)n2-c2ccc(F)cc2)c1`: the inhibition is 0%.
The result for `CCOC(=O)C1CCN(Cc2ccc(F)c(Br)c2)CC1` reads 0%; that for `O=C(CN1C(=O)CSC1=O)Nc1ccc(N2CCOCC2)cc1`, 7%; that for `CC(Oc1ccc(Br)cc1)C(=O)N1CCc2ccccc21` (stereo not given), 0%.
The value for `O=C(Nc1ccc(Cl)c(Cl)c1)Nc1cc(C(=O)N2CCOCC2)ccc1N1CCCCC1` was 4%; that for `CCCCOc1ccc(-c2ncc(C(=O)OCC)c(N)n2)cc1` was 11%; that for `O=C(CCNC(=O)Cn1ccc2ccccc2c1=O)NCCN1CCN(c2ccccc2F)CC1` was 0%.
The value for `Cc1[nH]c2ccccc2c(=O)c1CN(C)Cc1ccccc1` was 6%; that for `CCn1c(CNc2ccc(OC)cc2)nnc1SCC(=O)c1ccc(OC)cc1` was 0%.
As to `O=C(Nc1ccc(N2CCN(Cc3ccccc3Cl)CC2)cc1)c1cccnc1`, the inhibition was 4%.
As for `Cc1ccc(CC2SC(=O)NC2=O)cc1Cl` (stereo not given), the inhibition is 0%.
The result for `COc1ccc(C)cc1NC(=O)CCN1CCCC1` reads 0%; that for `O=C(Nc1ccc2snnc2c1)N1CCN(c2ccccc2)CC1`, 0%; that for `CCc1cc2c(=O)n(C(C)C(=O)OC3CCCCC3)cnc2s1` (stereo not given), 0%.
The value for `CCOC(=O)c1sc2nc(N3CCCC3)c3c(c2c1N)CC(C)(C)OC3` was 0%.
Take `Cc1csc2nc(CSc3ccc(Cl)cc3)cn12`: the inhibition was 0%.
The result for `CCN(CC)CCNC(=O)c1cc(Cl)c(N)cc1OC` reads 0%; that for `O=C(NCc1ccc(F)cc1)C1CCN(C(=O)NCc2ccccc2)CC1`, 0%.
The value for `CCn1nc(C(=O)O)c(=O)c2cc3c(cc21)OCO3` was 5%.
The result for `O=C(Nc1ccc2c(c1)OCO2)C1CCCN1C(=O)Nc1ccccc1F` (stereo not given) reads 3%.
For `CCC[C@@H]1C[C@@H](C(=O)N[C@H]([C@@H](C)O)[C@H]2O[C@H](SC)[C@H](O)[C@@H](O)C2O)N(C)C1` (stereo not given in full), the inhibition is 0%.
The result for `COc1ccc(N2C(=O)c3cccc4cccc(c34)C2=O)nn1` reads 0%.
The result for `COc1ccc(Oc2nc(Oc3ccc(OC)cc3)nc(Oc3ccc(OC)cc3)n2)cc1` reads 0%; that for `Cc1oc2c(CN3CCCC3)c(O)ccc2c(=O)c1-c1ccccc1`, 0%; that for `COc1ccccc1N1CC(O)=C(c2nc3ccccc3c(=O)[nH]2)C1=N`, 13%.
The result for `COCCSc1nnc(NC(=O)Cc2ccccc2OC)s1` reads 4%; that for `C=CCOc1nc2c(c(=O)n(C)c(=O)n2C)n1C`, 0%.
As for `CCOC(=O)/C=C1\SCC(=O)N1Cc1nnc(-c2ccccc2Br)o1`, the inhibition was 0%.
Turning to `Cn1c(SCc2ccc3c(c2)OCO3)nnc1-c1ccccc1`, the inhibition was 0%.
The result for `Cc1noc(NS(=O)(=O)c2ccc(N3C(=O)c4ccccc4C3=O)cc2)c1C` reads 3%; that for `COc1cccc(OC)c1OCCNCCO`, 2%.
The result for `O=C(CNc1ccc(Oc2ccccc2)cc1)N1CCOCC1` reads 0%.
The value for `CC(=O)N1CCc2cc(S(=O)(=O)NC(CC(C)C)C(=O)N3CCn4c3nc3ccccc34)ccc21` (stereo not given) was 0%.
`O=C(O)Cn1cc2c(n1)CCCC2`: the inhibition was 0%.
`COc1ccccc1-n1c(=O)[nH]c2c(C(N)=O)nc(CC(C)C)nc21`: the inhibition is 0%.
The result for `CC(=O)OC[C@H]1O[C@@H](n2ncc(=O)[nH]c2=O)[C@H](OC(C)=O)[C@@H]1OC(C)=O` reads 0%; that for `Cn1c(Cl)nc2ccccc21`, 0%.
As for `Cc1cc(Nc2ccccc2F)n2ncnc2n1`, the inhibition is 0%.
The value for `c1cc(C(c2nnnn2C2CCCC2)N2CCOCC2)ccn1` (stereo not given) was 4%.
The value for `CC(C)N(Cc1nc(-c2ccc(Cl)cc2)no1)C(=O)CN(C)S(=O)(=O)c1ccc(Cl)cc1` was 0%.
